The source made the active and inactive calls. Unless noted, no rule for the calls is given here.
Assays:
[1] = liver-stage malaria parasite load reduction – cell-based, known kinase inhibitor set, luminescence, hepatoma host viability (AID 624392); conditions: Plasmodium liver stage in hepatoma cells, luciferase luminescence, concentration not given here; liver cell % of control: measured here: host liver cell viability; parasite % of control: stronger effect = lower value;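 also: infected cells incubated roughly two days before readout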
[2] = altered dexamethasone sensitivity, NF-kB reporter, cell-based, luciferase, IL-1B stimulus (AID 624486); conditions: IL-1B + dexamethasone, luminescence; percent of negative control (+Dex): actives lie on both sides, concentration not given here; z-score: measured here: IL-1B alone, no Dex;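 as to percent of negative control (+Dex): 100% = mean signal of vehicle control wells on the plate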
[3] = C. elegans survival during P. aeruginosa infection – whole organism (AID 651566);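 also: tested at 14 µM; sign flipped so higher z means a lower ratio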; conditions: C. elegans killed by P. aeruginosa, survival ratio
[4] = pro-inflammatory signaling induction in mouse macrophages – cell-based, murine, luminescence (AID 652131); conditions: murine macrophage pro-inflammatory reporter, stronger effect = higher value
[5] = target: Cellular tumor antigen p53 (Homo sapiens) (UniProt P04637); test: GFP-p53 level modulators in HPV16+ cells – imaging, known kinase inhibitor set, EGFP/DsRed ratio (AID 1053116); conditions: GFP-p53 stability, stronger effect = higher value; EGFP object count: measured here: GFP-p53 positive objects count;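 also: cells exposed to compounds for 24 h at 37 °C before reading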
Sequence of Cellular tumor antigen p53 (Homo sapiens) (P04637 whole entry, looked up): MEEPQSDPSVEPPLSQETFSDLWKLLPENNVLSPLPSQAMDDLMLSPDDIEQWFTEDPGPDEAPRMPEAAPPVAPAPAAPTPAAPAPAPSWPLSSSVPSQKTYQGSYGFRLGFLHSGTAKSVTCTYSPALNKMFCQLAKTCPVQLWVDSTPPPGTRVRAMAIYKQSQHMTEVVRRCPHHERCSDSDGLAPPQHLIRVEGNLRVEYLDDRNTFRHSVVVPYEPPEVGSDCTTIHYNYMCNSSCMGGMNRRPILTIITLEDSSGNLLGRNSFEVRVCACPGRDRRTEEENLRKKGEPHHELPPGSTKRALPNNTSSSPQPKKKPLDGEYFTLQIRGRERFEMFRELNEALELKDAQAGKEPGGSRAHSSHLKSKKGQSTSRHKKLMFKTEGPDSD

[6] = inducers of IRF3 signaling, differentiated THP-1 – cell-based, PMA-stimulated THP-1, luminescence (AID 1053176); conditions: PMA-differentiated THP-1, IRF3 reporter luminescence; stronger effect = higher value
[7] = MELAS cybrid and Rieske KO viability enhancers – cell-based, MELAS cybrids, Rieske KO mouse fibroblasts, CellTiter-Glo, primary screen (AID 1508586;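 active = mean z-score across replicates of 1.96 or higher in either the MELAS or the Rieske mutant cell line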;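 also: z relative to plate mean and SD of compound and empty wells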); conditions: low glucose
[8] = MELAS cybrid survival, CellTiter-Glo 48 h, stronger effect = higher value
[9] = Rieske KO mouse fibroblast survival, CellTiter-Glo 72 h

Compound | liver cell % of control [1] | parasite % of control [1] | percent of negative control (+Dex) [2] | z-score [2] | z-score [3] | z-score [4] | EGFP object count [5] | EGFP/DsRed ratio [5] | fraction signal [6] | z-score [7, 8] | z-score [7, 9]
CNC(=O)c1cccc(C#Cc2cncnc2Nc2ccc(OCc3cccc(F)c3)c(Cl)c2)c1 | 105% | 143% (inactive) | 78% (inactive) | -0.47 | 0.59 (inactive) | -0.769 (inactive) | 1 | 0.0111 (inactive) | 0.003 (inactive) | -1.16 (inactive) | -0.232
CN(C)CCNC(=O)Nc1ccc(N(C)c2ccnc(Nc3ccc(CS(C)(=O)=O)cc3)n2)cc1 | 111% | 94.7% (inactive) | 101% (inactive) | -0.235 | -0.12 (inactive) | 3.19 (inactive) | 1 | 0.0718 (inactive) | 0.0045 (inactive) | -0.741 (inactive) | -0.109
Fc1ccc(-c2ncn(C3CCNCC3)c2-c2ccnc(Oc3ccc(Oc4ccccc4)cc3)n2)cc1 | 58.8% | 102% (inactive) | 99% (inactive) | 0.615 | -1.07 (inactive) | -0.715 (inactive) | 28.5 | 0.354 (inactive) | -0.002 (inactive) | -0.215 (inactive) | -0.0474
Cc1ccc(Nc2ccnc(Nc3cccc(C(N)=O)c3)n2)cc1O | 103% | 259% (inactive) | 106% (inactive) | 1.52 | -0.32 (inactive) | -1.32 (inactive) | 3 | 0.0254 (inactive) | -0.008 (inactive) | -0.195 (inactive) | 0.472
CS(=O)(=O)CCNCc1nc(-c2ccc3ncnc(Nc4ccc(OCc5cccc(C(F)(F)F)c5)cc4)c3c2)cs1 | 96.4% | 93.1% (inactive) | 91.5% (inactive) | -0.43 | -0.1 (inactive) | 0.202 (inactive) | 4.5 | 0.116 (inactive) | -0.002 (inactive) | 0.123 (inactive) | -0.291
OCc1ccc(-c2nc(-c3ccc4c(c3)OCO4)c(-c3ccccn3)[nH]2)cc1 | 108% | 115% (inactive) | 106% (inactive) | -0.455 | -0.12 (inactive) | 1.4 (inactive) | 3.5 | 0.0782 (inactive) | 0.0015 (inactive) | -0.819 (inactive) | -0.0179
O=C(Nc1n[nH]c2nc(-c3ccc(O)cc3)c(Br)cc12)C1CC1 | 74.6% | 71% (inactive) | 206% (active) | 0.485 | 0.105 (inactive) | -1.27 (inactive) | 2.5 | 0.0391 (inactive) | -0.013 (inactive) | 7.51 (active) | -0.202
Cc1ccc(-c2cc3c(NC(=O)C4CC4)ncnc3o2)cc1 | 108% | 92.7% (inactive) | 83.5% (inactive) | -0.295 | -0.475 (inactive) | -0.06 (inactive) | 4.5 | 0.0878 (inactive) | -0.004 (inactive) | -0.119 (inactive) | 0.346
NS(=O)(=O)c1ccc(-c2ccc3c(NC(=O)C4CC4)n[nH]c3c2)cc1 | 109% | 143% (inactive) | 98.5% (inactive) | 0.755 | -0.155 (inactive) | 0.098 (inactive) | 4.5 | 0.0343 (inactive) | -0.0105 (inactive) | -0.641 (inactive) | -0.353
CCCNc1cccc(-n2ncc3c(N/N=C/c4ccncc4)ncnc32)c1 | 95.8% | 39.7% (inactive) | 90% (inactive) | -0.38 | 0.37 (inactive) | -1.11 (inactive) | 8.5 | 0.328 (inactive) | -0.005 (inactive) | 1.12 (inactive) | -0.108
CC1=C(C(=O)Nc2ccc3[nH]ncc3c2)C(c2ccc3ccccc3c2)CC(=O)N1 (centres undefined) | 109% | 30% (inactive) | 79% (inactive) | -1.06 | -0.24 (inactive) | 0.091 (inactive) | 3 | 0.432 (inactive) | -0.014 (inactive) | 0.693 (inactive) | -0.221
FC(F)(F)CNc1nccc(-c2cnn3ncccc23)n1 | 95.3% | 264% (inactive) | 33.5% (active) | -6.74 | -1.18 (inactive) | -1.22 (inactive) | 2 | 0.0558 (inactive) | -0.0105 (inactive) | 0.365 (inactive) | -0.533
Nc1nccc(-c2c(-c3ccc(F)cc3)ncn2CCCN2CCOCC2)n1 | 120% | 130% (inactive) | 116% (inactive) | 2.06 | -0.635 (inactive) | 1.67 (inactive) | 3.5 | 0.019 (inactive) | -0.0025 (inactive) | -0.929 (inactive) | -0.324
CC1(C)CC(n2cnc(-c3ccc(F)cc3)c2-c2ccnc(N)n2)CC(C)(C)N1 | 79.9% | 131% (inactive) | 110% (inactive) | 1.77 | 0.485 (inactive) | 1.82 (inactive) | 4 | 0.0677 (inactive) | 0.0175 (inactive) | -0.417 (inactive) | 0.00971
